About 79,000 compounds went through this panel and 15% of them were active in at least one assay; those are over-represented in the sample as a whole. Values without a mark were called inactive. Active and inactive are the calls of the source. Rule as the data show it: active = growth inhibition above about 70%; inactive = the rest.

A short description of experiment [1]: NCI Yeast Anticancer Drug Screen. Data for the rad50 strain (AID 155).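 Also: 0% = growth of vehicle-only cultures of the same strain.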 The conditions noted are these: S. cerevisiae rad50 strain growth inhibition, stronger effect = higher value. The method, boiled down: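 Cells are treated with compound, grown, and their growth is then scored against vehicle-only cultures of the same repair-deficient yeast strain.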
A short description of experiment [2]: NCI Yeast Anticancer Drug Screen. Data for the mec2-1 strain (AID 157). Conditions: S. cerevisiae mec2-1 strain, stronger effect = higher value. The method, boiled down:
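Using mec2-1 yeast: add compound, measure growth, express inhibition versus vehicle-treated cultures.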

Experiment [3] is described as follows: NCI Yeast Anticancer Drug Screen. Data for the sgs1 mgt1 strain (AID 161).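 Also: 0% = growth of cultures given vehicle only.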 Conditions: S. cerevisiae sgs1 mgt1 strain, stronger effect = higher value. The method, boiled down:
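Yeast cells carrying a defined DNA-repair defect were exposed to test compounds. Growth inhibition was measured relative to vehicle-treated controls.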

The nature of experiment [4]: NCI Yeast Anticancer Drug Screen. Data for the cln2 rad14 strain (AID 165).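 Also: 0% = growth equal to vehicle treated cultures.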 The conditions noted are these: S. cerevisiae cln2 rad14 strain, stronger effect = higher value. In a few lines: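 Yeast strain cln2 rad14, bearing defects in cell cycle control and DNA repair, serves as the test system; values reflect growth inhibition compared with vehicle.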
The nature of experiment [5]: NCI Yeast Anticancer Drug Screen. Data for the bub3 strain (AID 167). The conditions noted are these: S. cerevisiae bub3 mutant strain, stronger effect = higher value. In a few lines: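 Part of a panel of yeast mutants defective in DNA damage repair or cell cycle regulation. Each strain is grown with compound, and inhibition is calculated relative to solvent-treated cultures.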

Experiment [6] in a line: NCI Yeast Anticancer Drug Screen. Data for the mlh1 rad18 strain (AID 175). Conditions: S. cerevisiae mlh1 rad18 strain growth inhibition, stronger effect = higher value. In a few lines: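 Steps: expose repair-defective yeast to compound; measure growth; express inhibition against vehicle-treated controls.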
The mark [7] stands for this setting: at 5.0 µM (retest, dose inferred, filed as 0.5).
Setting [8] is: at 50.0 µM (retest, dose inferred, filed as 5.0).

For `S=C(S)OCN1CCOCC1`, the growth inhibition in experiment [1] (setting [7]) was 80% (active); in experiment [1] (setting [8]) it was 32%; in experiment [1] (at 50.0 µM) it was 98.1% (active); in experiment [2] (setting [7]), 59%; in experiment [2] (setting [8]), 23%; in experiment [2] (at 50.0 µM), 98.2% (active). The growth inhibition was 70% (active) in experiment [3] (setting [7]); 28% in experiment [3] (setting [8]); 96.8% (active) in experiment [3] (at 50.0 µM); 58% in experiment [4] (setting [7]); 20% in experiment [4] (setting [8]); 97.3% (active) in experiment [4] (at 50.0 µM). The growth inhibition in experiment [5] (setting [7]) was 55%; in experiment [5] (setting [8]), 27%; in experiment [5] (at 50.0 µM), 98.8% (active); in experiment [6] (setting [7]), 51%; in experiment [6] (setting [8]), 35%; in experiment [6] (at 50.0 µM) it was 98.2% (active).
Turning to `C=c1c2ccccc2oc2nc3[nH]c(N)c(C#N)c(N)c3c(=N)c12`, the growth inhibition was 16% in experiment [1] (setting [7]); 82% (active) in experiment [1] (setting [8]); 74% (active) in experiment [1] (at 50.0 µM); 1% in experiment [2] (setting [7]); 70% (active) in experiment [2] (setting [8]); 75% (active) in experiment [2] (at 50.0 µM). Besides, the growth inhibition in experiment [3] (setting [7]) is 11%; in experiment [3] (setting [8]) it was 79% (active); in experiment [3] (at 50.0 µM), 73.8% (active); in experiment [4] (setting [7]), 17%; in experiment [4] (setting [8]), 74% (active); in experiment [4] (at 50.0 µM), 48.5%. The growth inhibition in experiment [5] (setting [7]) is 18%; in experiment [5] (setting [8]), 79% (active); in experiment [5] (at 50.0 µM) it was 81.7% (active); in experiment [6] (setting [7]), 7%; in experiment [6] (setting [8]), 75% (active); in experiment [6] (at 50.0 µM) it was 69.2%.
Turning to `O=C(C[P+](c1ccccc1)(c1ccccc1)c1ccccc1)c1ccccc1`, the growth inhibition is 0% in experiment [1] (setting [7]); 10% in experiment [1] (setting [8]); 11.8% in experiment [1] (at 50.0 µM); 9% in experiment [2] (setting [7]); 14% in experiment [2] (setting [8]); 23.4% in experiment [2] (at 50.0 µM). The growth inhibition in experiment [3] (setting [7]) is -7%; in experiment [3] (setting [8]), 11%; in experiment [3] (at 50.0 µM), 22.1%; in experiment [4] (setting [7]), 18%; in experiment [4] (setting [8]), 12%; in experiment [4] (at 50.0 µM) it was 8%. Further, the growth inhibition was 2% in experiment [5] (setting [7]); 8% in experiment [5] (setting [8]); 16.6% in experiment [5] (at 50.0 µM); 5% in experiment [6] (setting [7]); -46% in experiment [6] (setting [8]); 34.6% in experiment [6] (at 50.0 µM).
As for `Cc1ccc(/C=C2\CNC/C(=C\c3ccc(C)cc3)C2=O)cc1`, the growth inhibition was 68% in experiment [1] (setting [7]); 96% (active) in experiment [1] (setting [8]); 86% (active) in experiment [1] (at 50.0 µM); 54% in experiment [2] (setting [7]); 98% (active) in experiment [2] (setting [8]); 86.4% (active) in experiment [2] (at 50.0 µM). The growth inhibition is 76% (active) in experiment [3] (setting [7]); 98% (active) in experiment [3] (setting [8]); 90.5% (active) in experiment [3] (at 50.0 µM); 55% in experiment [4] (setting [7]); 91% (active) in experiment [4] (setting [8]); 77.2% (active) in experiment [4] (at 50.0 µM). The growth inhibition in experiment [5] (setting [7]) is 75% (active); in experiment [5] (setting [8]), 97% (active); in experiment [5] (at 50.0 µM) it was 87.2% (active); in experiment [6] (setting [7]) it was 78% (active); in experiment [6] (setting [8]), 97% (active); in experiment [6] (at 50.0 µM) it was 83.8% (active).
In the case of `COc1ccc2c(c1OC)OCC(CN(C)C)C2=O` (stereo not given), the growth inhibition in experiment [1] (setting [7]) was -20%; in experiment [1] (setting [8]) it was 98% (active); in experiment [1] (at 50.0 µM) it was 97% (active); in experiment [2] (setting [7]), 2%; in experiment [2] (setting [8]), 99% (active); in experiment [2] (at 50.0 µM), 99.3% (active). In addition, the growth inhibition was 23% in experiment [3] (setting [7]); 98% (active) in experiment [3] (setting [8]); 99% (active) in experiment [3] (at 50.0 µM); 5% in experiment [4] (setting [7]); 99% (active) in experiment [4] (setting [8]); 96.3% (active) in experiment [4] (at 50.0 µM). For the same compound, the growth inhibition in experiment [5] (setting [7]) was 1%; in experiment [5] (setting [8]), 99% (active); in experiment [5] (at 50.0 µM) it was 93.9% (active); in experiment [6] (setting [7]) it was -4%; in experiment [6] (setting [8]) it was 98% (active); in experiment [6] (at 50.0 µM) it was 99.2% (active).
As to `Cc1cc(C(=O)c2ccc(Cl)cc2)ccc1O`, the growth inhibition in experiment [1] (setting [7]) is 0%; in experiment [1] (setting [8]), 4%; in experiment [1] (at 50.0 µM) it was 72.4% (active); in experiment [2] (setting [7]), -4%; in experiment [2] (setting [8]) it was -2%; in experiment [2] (at 50.0 µM), 57.5%. For the same compound, the growth inhibition is 0% in experiment [3] (setting [7]); 4% in experiment [3] (setting [8]); 85.9% (active) in experiment [3] (at 50.0 µM); -6% in experiment [4] (setting [7]); -9% in experiment [4] (setting [8]); 46% in experiment [4] (at 50.0 µM). Also, the growth inhibition in experiment [5] (setting [7]) is -3%; in experiment [5] (setting [8]) it was 0%; in experiment [5] (at 50.0 µM), 24.8%; in experiment [6] (setting [7]), -1%; in experiment [6] (setting [8]), -2%; in experiment [6] (at 50.0 µM), 70.5% (active).
For the compound `Cc1nn(CCO)c(C)c1N=[N+]([O-])c1c(C)nn(CCO)c1C`, the growth inhibition is 12% in experiment [1] (setting [7]); 98% (active) in experiment [1] (setting [8]); 88.8% (active) in experiment [1] (at 50.0 µM); 12% in experiment [2] (setting [7]); 98% (active) in experiment [2] (setting [8]); 91.8% (active) in experiment [2] (at 50.0 µM). In addition, the growth inhibition is 24% in experiment [3] (setting [7]); 98% (active) in experiment [3] (setting [8]); 89.3% (active) in experiment [3] (at 50.0 µM); 9% in experiment [4] (setting [7]); 95% (active) in experiment [4] (setting [8]); 86% (active) in experiment [4] (at 50.0 µM). Also, the growth inhibition was 20% in experiment [5] (setting [7]); 97% (active) in experiment [5] (setting [8]); 90.6% (active) in experiment [5] (at 50.0 µM); 27% in experiment [6] (setting [7]); 98% (active) in experiment [6] (setting [8]); 89.1% (active) in experiment [6] (at 50.0 µM).
Turning to `O/N=C1\c2ccccc2-c2ccc(F)cc21`, the growth inhibition in experiment [1] (setting [7]) was 20%; in experiment [1] (setting [8]) it was 90% (active); in experiment [1] (at 50.0 µM), 95% (active); in experiment [2] (setting [7]), 7%; in experiment [2] (setting [8]) it was 73% (active); in experiment [2] (at 50.0 µM), 84.2% (active). The growth inhibition in experiment [3] (setting [7]) was 13%; in experiment [3] (setting [8]), 87% (active); in experiment [3] (at 50.0 µM) it was 91.6% (active); in experiment [4] (setting [7]), 5%; in experiment [4] (setting [8]) it was 71% (active); in experiment [4] (at 50.0 µM) it was 63%. In addition, the growth inhibition was 1% in experiment [5] (setting [7]); 77% (active) in experiment [5] (setting [8]); 91.1% (active) in experiment [5] (at 50.0 µM); 13% in experiment [6] (setting [7]); 78% (active) in experiment [6] (setting [8]); 93.8% (active) in experiment [6] (at 50.0 µM).
In the case of `COc1ccc2nc3cc([N+](=O)[O-])ccc3c(NNc3ccccc3)c2c1`, the growth inhibition was -2% in experiment [1] (setting [7]); -5% in experiment [1] (setting [8]); 62.2% in experiment [1] (at 50.0 µM); 5% in experiment [2] (setting [7]); -4% in experiment [2] (setting [8]); 1.7% in experiment [2] (at 50.0 µM). Further, the growth inhibition in experiment [3] (setting [7]) was -2%; in experiment [3] (setting [8]), -13%; in experiment [3] (at 50.0 µM), 49.1%; in experiment [4] (setting [7]) it was 3%; in experiment [4] (setting [8]) it was -12%; in experiment [4] (at 50.0 µM) it was 29.7%. For the same compound, the growth inhibition in experiment [5] (setting [7]) is 3%; in experiment [5] (setting [8]), 6%; in experiment [5] (at 50.0 µM), 5%; in experiment [6] (setting [7]), 0%; in experiment [6] (setting [8]), -11%; in experiment [6] (at 50.0 µM), 60.8%.
`CCOc1ccc(C(C[N+](=O)[O-])Sc2ccccc2N)cc1` (stereo not given): the growth inhibition in experiment [1] (setting [7]) is 36%; in experiment [1] (setting [8]), 47%; in experiment [1] (at 50.0 µM), 73.5% (active); in experiment [2] (setting [7]), 36%; in experiment [2] (setting [8]), 46%; in experiment [2] (at 50.0 µM), 92.1% (active). In addition, the growth inhibition in experiment [3] (setting [7]) was 42%; in experiment [3] (setting [8]), 57%; in experiment [3] (at 50.0 µM), 92.7% (active); in experiment [4] (setting [7]), 29%; in experiment [4] (setting [8]) it was 29%; in experiment [4] (at 50.0 µM) it was 83.9% (active). The growth inhibition in experiment [5] (setting [7]) is 32%; in experiment [5] (setting [8]) it was 72% (active); in experiment [5] (at 50.0 µM) it was 91.7% (active); in experiment [6] (setting [7]), 45%; in experiment [6] (setting [8]) it was 59%; in experiment [6] (at 50.0 µM) it was 87% (active).

The values are drawn from PubChem BioAssay (NCI).
